Experiment [1] can be described thus: P-glycoprotein substrates identified in KB-8-5-11 adenocarcinoma cell line, qHTS therapeutic library screen (AID 1346987). Note: nearly all actives have a fitted effect of over 65% in size. Summed up:
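In this qHTS, P-gp-rich KB-8-5-11 cells received library compounds across a concentration range. Viability was quantified by luminescence after 72 h at 37 degree C.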
(In general: qHTS replaces the single test concentration by a dilution series.)

Experiment [2] in a line: Natriuretic polypeptide receptor (hNpr1) antagonism - Pilot counterscreen GloSensor control cell line (AID 1347045; calls by dose curve; note: series mostly up to about 38 µM). The procedure, abridged:
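HEK293 cGMP-sensor cells; 2% GloSensor reagent 2 h RT; LOPAC compounds in 1:5 titrations 30-50 min; 50 uM SNP 20 min; luminescence pre-read and post-read.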
In general terms: Counterscreens check selectivity or assay interference.

For experiment [3], the target named is Atrial natriuretic peptide receptor 2 (Homo sapiens) (UniProt P20594). The experiment is described as follows: Natriuretic polypeptide receptor (hNpr2) antagonism - Pilot subtype selectivity assay (AID 1347050; calls by dose curve). The procedure, abridged: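 Antagonist mode: compounds (LOPAC1280, seven 1:5 dilutions) added 30 min before 1 nM hNppC stimulation of hNpr2-HEK293 cGMP-sensor cells; luminescence read before and 20 min after agonist at ambient temperature.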
Sequence of Atrial natriuretic peptide receptor 2 (Homo sapiens) (P20594 whole entry, looked up): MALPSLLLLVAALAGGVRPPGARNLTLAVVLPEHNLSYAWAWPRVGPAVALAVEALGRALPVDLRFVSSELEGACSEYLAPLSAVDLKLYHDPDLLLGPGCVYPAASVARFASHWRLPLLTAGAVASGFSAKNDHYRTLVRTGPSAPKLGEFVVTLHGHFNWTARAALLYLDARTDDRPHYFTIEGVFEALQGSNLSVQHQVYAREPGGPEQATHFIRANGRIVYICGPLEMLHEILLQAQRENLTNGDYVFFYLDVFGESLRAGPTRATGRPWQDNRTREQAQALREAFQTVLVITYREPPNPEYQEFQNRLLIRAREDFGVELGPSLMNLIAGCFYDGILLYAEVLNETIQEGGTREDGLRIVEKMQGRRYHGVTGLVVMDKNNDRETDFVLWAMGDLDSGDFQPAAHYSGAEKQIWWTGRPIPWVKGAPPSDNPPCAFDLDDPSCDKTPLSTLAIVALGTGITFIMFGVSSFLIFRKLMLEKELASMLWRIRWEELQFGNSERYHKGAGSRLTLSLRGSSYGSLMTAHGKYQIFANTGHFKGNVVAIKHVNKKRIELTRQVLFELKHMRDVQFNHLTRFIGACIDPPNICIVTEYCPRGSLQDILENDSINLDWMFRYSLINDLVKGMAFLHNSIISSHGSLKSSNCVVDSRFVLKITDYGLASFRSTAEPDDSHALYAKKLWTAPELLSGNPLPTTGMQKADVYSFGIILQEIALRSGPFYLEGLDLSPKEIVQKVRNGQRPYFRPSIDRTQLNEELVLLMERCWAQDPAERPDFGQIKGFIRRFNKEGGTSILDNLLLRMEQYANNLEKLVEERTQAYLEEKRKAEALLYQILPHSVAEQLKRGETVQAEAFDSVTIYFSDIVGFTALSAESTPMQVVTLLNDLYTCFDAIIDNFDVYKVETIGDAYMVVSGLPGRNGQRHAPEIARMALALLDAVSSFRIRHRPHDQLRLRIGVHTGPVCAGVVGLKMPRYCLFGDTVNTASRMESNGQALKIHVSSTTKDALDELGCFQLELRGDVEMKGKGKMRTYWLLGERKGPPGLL

In experiment [4] the target is T1, Tyrosine-protein phosphatase non-receptor type substrate 1 (Homo sapiens) + Leukocyte surface antigen CD47 (Homo sapiens) (UniProt P78324+Q08722). The experiment is described as follows: CD47-SIRPalpha protein protein interaction - LANCE assay qHTS validation (AID 1347057; active = well fitted curve in the direction sought with a large enough effect in the signal ratio, with a control signal flat, not every such curve was filed as active; the % refers to the signal ratio; note: series mostly up to about 38 µM). Summed up: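 Inhibition of soluble CD47/SIRPalpha ectodomain association by titrated compounds, measured as 665/615 nm time-resolved FRET ratio after sequential 30 min room-temperature incubations.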
T1 sequence (P78324 whole entry, looked up, the tested form may be a part): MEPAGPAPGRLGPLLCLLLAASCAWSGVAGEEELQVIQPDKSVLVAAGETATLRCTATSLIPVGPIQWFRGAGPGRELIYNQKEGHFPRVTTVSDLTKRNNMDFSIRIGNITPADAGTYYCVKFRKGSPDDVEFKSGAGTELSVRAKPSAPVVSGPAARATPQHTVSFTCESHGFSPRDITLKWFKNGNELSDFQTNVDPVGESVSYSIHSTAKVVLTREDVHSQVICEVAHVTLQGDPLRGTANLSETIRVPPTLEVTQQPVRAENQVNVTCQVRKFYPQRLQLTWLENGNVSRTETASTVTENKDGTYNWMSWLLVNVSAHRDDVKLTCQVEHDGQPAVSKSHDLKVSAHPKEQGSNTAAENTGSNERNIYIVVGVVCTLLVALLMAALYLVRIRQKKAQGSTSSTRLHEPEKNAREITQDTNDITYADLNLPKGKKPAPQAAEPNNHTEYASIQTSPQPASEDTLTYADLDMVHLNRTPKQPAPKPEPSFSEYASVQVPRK
T1 sequence (Q08722 whole entry, looked up, the tested form may be a part): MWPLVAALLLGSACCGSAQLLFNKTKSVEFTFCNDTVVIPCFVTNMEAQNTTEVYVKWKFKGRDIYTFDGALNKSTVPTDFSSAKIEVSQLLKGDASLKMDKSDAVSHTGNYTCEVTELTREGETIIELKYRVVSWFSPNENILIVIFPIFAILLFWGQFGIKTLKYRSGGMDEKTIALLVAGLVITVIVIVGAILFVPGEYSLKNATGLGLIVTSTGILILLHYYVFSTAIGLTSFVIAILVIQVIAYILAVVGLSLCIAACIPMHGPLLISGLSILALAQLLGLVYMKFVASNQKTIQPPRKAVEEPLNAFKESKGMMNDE
(Time-resolved FRET reads energy transfer from a long-lived donor to a nearby acceptor.)

Experiment [5] addresses T1, Tyrosine-protein phosphatase non-receptor type substrate 1 (Homo sapiens) + Leukocyte surface antigen CD47 (Homo sapiens). The experiment is described as follows: CD47-SIRPalpha protein protein interaction - HTRF assay qHTS validation (AID 1347058; active = well fitted curve in the direction sought with a large enough effect in the signal ratio, not every such curve was filed as active; the % refers to the signal ratio; note: series mostly up to about 38 µM). Summed up:
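Soluble extracellular domains (6His-CD47, Avi-tag-biotinylated SIRPalpha) in PBS pH 7.4 with 0.05% IGEPAL CA-630. Compounds were preincubated 30 min at RT with CD47 and anti-His-Eu, then SIRPalpha and SAV-XL665 were added. TR-FRET 665/615 ratio.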

Experiment [6] has the same target. Kind of experiment: CD47-SIRPalpha protein protein interaction - Alpha assay qHTS validation (AID 1347059).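 Note: bead proximity luminescence from CD47 binding SIRPalpha after compound preincubation with SIRPalpha.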 Summed up:
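AlphaScreen signal between CD47-His (12.5 nM) and biotin-SIRPalpha (25 nM) soluble extracellular domains, bead-captured via Ni-NTA and streptavidin. Compounds, in 7-point titrations, met SIRPalpha 30 min before CD47; PBS pH 7.4 with 0.05% IGEPAL.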

In experiment [7] the target is Parathyroid hormone/parathyroid hormone-related peptide receptor (Homo sapiens) (UniProt Q03431). The experiment is described as follows: qHTS for PTHR1 Agonists: Optimization Screen against the NCGC LOPAC library (AID 1347079).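 Note: GloSensor cAMP luminescence in HEK-293 GP2 cells expressing human PTHR1 with IBMX.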 Summed up:
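Signal increase flags agonism. GP2 cells, derived from HEK-293, express human PTHR1 and a GloSensor cAMP construct.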

The nature of experiment [8]: qHTS for Inhibitors of the Functional Ribonucleoprotein Complex (vRNP) of Lassa (LASV) Arenavirus: LASV Primary Screen - GLuc reporter signal (AID 1347082; calls by dose curve; tested in HEK293 reporter line; note: series mostly up to about 57 µM; nearly all actives have a fitted effect of over 60% in size).
Experiment [9] can be described thus: qHTS for Inhibitors of the Functional Ribonucleoprotein Complex (vRNP) of Lassa (LASV) Arenavirus: Viability assay - alamar blue signal for LASV Primary Screen (AID 1347083; calls by dose curve; tested in HEK293 reporter line; note: series mostly up to about 57 µM; nearly all actives have a fitted effect of over 80% in size).
Experiment [10] is described as follows: qHTS for Inhibitors of the Functional Ribonucleoprotein Complex (vRNP) of Lymphocytic Choriomeningitis Arenaviruses (LCMV): Viability assay - alamar blue signal for LCMV Primary Screen (AID 1347085; calls by dose curve; tested in HEK293 reporter line; note: series mostly up to about 57 µM; nearly all actives have a fitted effect of over 80% in size).
In experiment [11] the target is Nucleoprotein (Lymphocytic choriomeningitis virus (strain Armstrong)) (UniProt P09992). Kind of experiment: qHTS for Inhibitors of the Functional Ribonucleoprotein Complex (vRNP) of Lymphocytic Choriomeningitis Arenaviruses (LCMV): LCMV Primary Screen - GLuc reporter signal (AID 1347086; calls by dose curve; note: series mostly up to about 57 µM; nearly all actives have a fitted effect of over 70% in size).
Sequence of Nucleoprotein (Lymphocytic choriomeningitis virus (strain Armstrong)) (P09992 whole entry, looked up): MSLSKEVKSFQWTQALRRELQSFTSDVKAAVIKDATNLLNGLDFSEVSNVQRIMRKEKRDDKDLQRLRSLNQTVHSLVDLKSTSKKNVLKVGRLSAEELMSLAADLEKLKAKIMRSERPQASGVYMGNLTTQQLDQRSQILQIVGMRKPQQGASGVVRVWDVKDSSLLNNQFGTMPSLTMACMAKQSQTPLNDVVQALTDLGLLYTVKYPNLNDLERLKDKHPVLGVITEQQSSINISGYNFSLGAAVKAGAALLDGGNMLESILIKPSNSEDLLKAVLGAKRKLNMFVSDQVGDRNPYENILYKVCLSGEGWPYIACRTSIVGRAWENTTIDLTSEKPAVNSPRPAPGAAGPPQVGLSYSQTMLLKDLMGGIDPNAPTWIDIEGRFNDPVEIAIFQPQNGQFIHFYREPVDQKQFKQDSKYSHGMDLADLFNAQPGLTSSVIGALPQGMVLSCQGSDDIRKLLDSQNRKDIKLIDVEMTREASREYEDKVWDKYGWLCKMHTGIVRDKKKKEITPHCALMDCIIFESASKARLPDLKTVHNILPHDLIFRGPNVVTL
A short description of experiment [12]: qHTS of pediatric cancer cell lines to identify multiple opportunities for drug repurposing: Primary screen for TC32 cells (AID 1347089). Note: nearly all actives have a fitted effect of over 60% in size. The procedure, abridged:
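Luminescent ATP read-out (CellTiter-Glo) of metabolically active TC32 cells after 48 h exposure. Concentration-response curves came from 11-point (MIPE, 0.78 nM–46 µM) or 8-point (NPC, 0.59 nM–46 µM) primary titrations; follow-up used 11 points.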

The nature of experiment [13]: qHTS of pediatric cancer cell lines to identify multiple opportunities for drug repurposing: Primary screen for DAOY cells (AID 1347090). Note: nearly all actives have a fitted effect of over 55% in size. Note: potency is the fitted concentration of half-maximal effect. Summed up:
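Cell viability, CellTiter-Glo luminescence; 500-1,000 cells/well, 8- or 11-point titration, 48 h compound exposure at 37 degrees C, 5% CO2. Controls: DMSO neutral, bortezomib 2.3 µM final as positive.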

The nature of experiment [14]: NS1 protein of Zika virus - qHTS assay to identify small molecule inhibitors in human HEK 293 cells (AID 1347053). Note: series mostly up to about 46 µM; nearly all actives have a fitted effect of over 55% in size. The procedure, abridged: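 Read-out is a two-antibody TR-FRET for ZIKV NS1, normalized between uninfected cells and infected cells. Compound added 1 h before MR766 infection at MOI 0.5; human HEK 293 cells incubated 24 h, 37 C.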
A short description of experiment [15]: Identifying Small Molecule Inhibitors of Pancreatic Cancer Stem Cells (SN12C, Adherent) (AID 1259358).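 Note: cell survival measured after 48 h of compound exposure.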 Summed up:
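Cytotoxicity read by CellTiter-Glo luminescence after 48 h compound exposure at 37C; percent activity scaled between DMSO-treated cells and cell-free wells. Spheroid formats used cells pre-formed 14 days in stem cell media on hydrogel.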

A short description of experiment [16]: Identifying Small Molecule Inhibitors of Pancreatic Cancer Stem Cells (SN12C, Spheroid) (AID 1259360). Note: potency is the fitted concentration of half-maximal effect. The settings on record: Potency: SN12C spheroid viability. The procedure, abridged:
(§1)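 Spheroids grown 14 days in stem cell media on hydrogel-coated nonadherent plates; 2D lines seeded directly. Compounds added after 4 h attachment, 48 h at 37C, 5% CO2; CellTiter-Glo luminescence normalized to DMSO (no inhibition) and no-cell wells (full inhibition).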

Experiment [17] can be described thus: P-glycoprotein substrates identified in KB-3-1 adenocarcinoma cell line, qHTS therapeutic library screen (AID 1346986). Note: nearly all actives have a fitted effect of over 60% in size. Summed up: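 Dose-response cytotoxicity, KB-3-1 vs P-gp-high KB-8-5-11, no colchicine in assay medium. Read: CellTiter-Glo at 72 h.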
The nature of experiment [18]: Identifying Small Molecule Inhibitors of Pancreatic Cancer Stem Cells (Panc1, Spheroid) (AID 1259359).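 Note: compound exposure lasted 48 h before reading.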 Summed up:
as §1

Records with an inconclusive call do not appear. The source made the active and inactive calls. Unless noted, calls come from the whole dose curve; as a rule, active = well fitted curve in the direction sought with a large enough effect; inconclusive = small, poorly fitted or top-dose-only effect, or another doubt; inactive = no such curve, though single readings can be large; an effect the other way counts as inactive or inconclusive.

Sequence of Parathyroid hormone/parathyroid hormone-related peptide receptor (Homo sapiens) (Q03431 whole entry, looked up): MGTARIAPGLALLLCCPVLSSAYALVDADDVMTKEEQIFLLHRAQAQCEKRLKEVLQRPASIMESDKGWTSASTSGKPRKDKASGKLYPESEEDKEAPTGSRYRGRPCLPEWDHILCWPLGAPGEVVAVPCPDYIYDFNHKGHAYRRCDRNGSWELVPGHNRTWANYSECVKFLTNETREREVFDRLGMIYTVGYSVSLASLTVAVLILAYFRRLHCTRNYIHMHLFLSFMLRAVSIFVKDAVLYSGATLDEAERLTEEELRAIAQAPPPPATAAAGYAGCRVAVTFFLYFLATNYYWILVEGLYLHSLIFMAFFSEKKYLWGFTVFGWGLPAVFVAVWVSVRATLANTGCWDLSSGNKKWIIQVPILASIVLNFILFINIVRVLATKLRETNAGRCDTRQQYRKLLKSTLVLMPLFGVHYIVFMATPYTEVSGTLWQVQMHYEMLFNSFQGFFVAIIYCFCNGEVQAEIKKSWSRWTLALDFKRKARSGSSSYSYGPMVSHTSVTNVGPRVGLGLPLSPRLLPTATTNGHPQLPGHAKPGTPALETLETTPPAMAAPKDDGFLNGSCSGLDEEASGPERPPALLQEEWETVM

Consider `NCC(O)c1ccc(O)cc1` (centres undefined), for which the Potency entry in experiment [1], in experiment [2], in experiment [3], in experiment [8], in [9] and in experiment [10] was “inactive” each time. Further, the Potency entry in [11], in experiment [12] and in experiment [13] was “inactive” throughout. Also, the outcome in experiment [4], in experiment [5], in experiment [6] and in [7] was inactive.
As for `CCCN1CCC[C@@H]2Cc3[nH]ncc3C[C@H]21`, the Potency entry in [1], in [2], in [3], in experiment [14], in [8] and in [9] was “inactive” in each case. Besides, the Potency result in [10], in [11], in experiment [12] and in [13] was “inactive” each time. Also, the outcome in experiment [4], in experiment [5], in experiment [6] and in [7] was inactive.
Regarding `Cn1cc(C2=C(c3cn(C4CCN(Cc5ccccn5)CC4)c4ccccc34)C(=O)NC2=O)c2ccccc21`, the Potency result in [15], in experiment [16], in experiment [17], in [1], in experiment [14] and in experiment [8] was “inactive” in each case. In addition, the Potency entry in experiment [12] was “inactive”.
In the case of `Cc1cccc(C)c1NC1=NCCCS1`, the Potency entry in experiment [1], in experiment [2], in [3], in [14], in experiment [8] and in experiment [9] was “inactive” throughout. The Potency result in [10], in [11], in [12] and in experiment [13] was “inactive” in each case. Moreover, the result in experiment [4], in experiment [5], in experiment [6] and in experiment [7] was inactive.
For `CC(O)(CS(=O)(=O)c1ccc(F)cc1)C(=O)Nc1ccc(C#N)c(C(F)(F)F)c1` (centres undefined), the Potency entry in experiment [15], in experiment [1], in [3], in experiment [14], in experiment [8] and in experiment [9] was “inactive” each time. Further, the Potency result in experiment [10] and in experiment [11] was “inactive” throughout. Also, the outcome in [4], in experiment [5], in experiment [6] and in experiment [7] was inactive. For the same compound, the Potency in experiment [13] is 2.96 µM (active).
As for `NN=C(N)N`, the Potency entry in experiment [1], in [2], in [3], in experiment [14], in [8] and in [9] was “inactive” in each case. In addition, the Potency entry in experiment [10], in experiment [11] and in experiment [12] was “inactive” in each case. Moreover, the outcome in experiment [4], in [5], in experiment [6] and in experiment [7] was inactive.
`CC(CCc1ccccc1)NC(C)C(O)c1ccc(O)cc1` (centres undefined): the Potency result in experiment [1], in experiment [2], in experiment [3], in [8], in experiment [9] and in experiment [10] was “inactive” throughout. Further, the Potency entry in experiment [11], in experiment [12] and in experiment [13] was “inactive” in each case. For the same compound, the outcome in experiment [4], in [5], in [6] and in [7] was inactive.
Regarding `Cc1ccc(S(=O)(=O)N[C@@H](CCCCN)C(=O)CCl)cc1`, the Potency result in [1], in [2], in experiment [3], in experiment [14], in experiment [8] and in experiment [9] was “inactive” in each case. For the same compound, the Potency result in experiment [10], in experiment [11] and in [12] was “inactive” each time. The outcome in experiment [4], in [5], in experiment [6] and in experiment [7] was inactive.
In the case of `O=C(O)C(=O)c1cn(Cc2ccccc2)c2ccc(-c3ccc(OC(F)(F)F)cc3)cc12`, the outcome in experiment [18] was inactive. Also, in experiment [16], the Potency is 18.7 µM (active). Also, the Potency entry in experiment [17], in experiment [1], in experiment [8], in experiment [9], in experiment [10] and in [11] was “inactive” in each case. In addition, in experiment [12], the Potency entry is “inactive”.
